MEKK2wt PB1 HTS = modulators of MEK5 binding to wildtype MEKK2, primary screen, biochemical, multiplex bead flow cytometry, Alexa488-MEK5; binding response (% of control), % at 10 µM; actives 1.1% (n = 290,000); Alexa488-MEK5 binding to MEKK2 WT; actives lie on both sides; in the data active means binding response below about 67% or above about 130%
MEKK3 PB1 HTS = modulators of MEKK3-MEK5 PB1 binding, primary screen, biochemical, wildtype MEKK3, multiplex bead flow cytometry, Alexa488-MEK5 | Mitogen-activated protein kinase kinase kinase 3 (Homo sapiens), Q99759 | bead-based flow cytometry, Alexa488-MEK5 binding to MEKK3; actives lie on both sides; 0 = blocked by unlabeled MEK5, 100 = vehicle | binding response (% of control), % at 10 µM | actives 1.4% (n = 290,000);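 active means binding response more than 3 SD above or below the average of its plate-row segment, actives on both sides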;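 further: Alexa488 bead fluorescence after subtracting the streptavidin-only scavenger bead signal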
Arbovirus anti = antivirals against arbovirus infection, primary screen, cell-based, full library, 10K replicate subset; inhibition, % at 10 µM; arbovirus infection cell-based antiviral screen; actives 0.37% (n = 200,000); AID 1251, 2008; in the data active means inhibition above about 30%
Pf gamet viab = late stage P. falciparum gametocyte viability inhibitors, primary screen, ATP luminescence, HTS | inhibition, % at 10.9 µM | actives 0.065% (n = 150,000) | P. falciparum stage V gametocytes, 24 h | AID 743093, 2013;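 active means inhibition above the mean plus 3 SD of compounds within the control limits, set per campaign, cut at about 38% in these data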
MEKK2mut PB1 HTS = MEK5 binding signal on mutant MEKK2 PB1, primary screen, biochemical, multiplex bead flow cytometry, Alexa488-MEK5. Alexa488-MEK5 binding to MEKK2 mutant. percent response, % at 10 µM. actives 0.35% (n = 290,000); in the data active means percent response above about 24%, passing the limit was not always enough
MEKK2wt confirm = modulators of MEK5 binding to wildtype MEKK2, confirmation, biochemical, single concentration, multiplex bead flow cytometry. actives 2.4% (n = 5,900). shares compounds with MEKK3 PB1 HTS. Alexa488-MEK5 binding to MEKK2 WT; actives lie on both sides. AID 1892, 2009. binding response (% of control), % at 10 µM; in the data active means binding response below about 16% or above about 210%; inactive means in between
MEKK2mut confirm = mutant MEKK2 PB1-MEK5 binding signal retest – biochemical, single concentration, multiplex bead flow cytometry, confirmation; actives 2% (n = 5,900); percent response, % at 10 µM; Alexa488-MEK5 binding to MEKK2 mutant; shares compounds with MEKK3 PB1 HTS; AID 1893, 2009; in the data active means percent response mostly above about 71%, no sharp cut-off; inactive means mostly below about 38%;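 further: higher means compound restores mutant binding toward wildtype level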
MEKK3-MEK5 inh = MEKK3 wild-type PB1 binding to MEK5, inhibitors, confirmation, biochemical, bead multiplex flow cytometry, single concentration, wildtype | shares compounds with MEKK3 PB1 HTS | Alexa488-MEK5 binding to MEKK3; active compounds read low | binding response (% of control), % at 10 µM | actives 1.8% (n = 5,900);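 active means binding response below 72% of control, or above a set upper limit, though filed actives all read lower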;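 further: lower values mean stronger disruption of MEK5 binding to MEKK3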
Each line names hits and unclear results; the compound was inactive in the other large screens (follow-up assays come after a bar, where shown); [ ] = remark or other dose. Sampled rows, rich in hits. Any-hit rate of the full collection: about 2.4%.

O=S(=O)(c1ccc(F)cc1)n1ccc(-c2cccc(OCc3c(F)cccc3Cl)c2)n1	MEKK2wt PB1 HTS 2.0[inhibitor], MEKK3 PB1 HTS 2.0[inhibitor] (no result: Pf gamet viab) | MEKK2wt confirm inactive | MEKK2mut confirm inactive | MEKK3-MEK5 inh inactive
O=C(CCC1CCCN(Cc2ccncc2)C1)NCc1ccc(F)c(F)c1 (centres undefined)	none
Cc1ccc(SCc2cc(=O)[nH]c(/N=C(\N)Nc3cccc4ccccc34)n2)cc1	MEKK3 PB1 HTS 137 | MEKK2wt confirm inactive | MEKK2mut confirm inactive | MEKK3-MEK5 inh inactive
COc1ccc(OC)c(NC(=O)c2cc(OC(C)=O)cc(C(=O)Nc3cc(OC)ccc3OC)c2)c1	none (no result: Arbovirus anti)
O=C(CSc1nc2cc(Cl)ccc2s1)NC(=O)NCc1ccco1	MEKK3 PB1 HTS 81.0[inhibitor] (no result: Pf gamet viab) | MEKK2wt confirm inactive | MEKK2mut confirm inactive | MEKK3-MEK5 inh inactive
Cn1c(=O)c2c(ncn2CC(=O)N2CCN(C(=O)c3ccco3)CC2)n(C)c1=O	MEKK2wt PB1 HTS 50.0[inhibitor] (no result: Pf gamet viab) | MEKK2wt confirm inactive | MEKK2mut confirm inactive | MEKK3-MEK5 inh inactive
CCCCn1c(N)c(N(Cc2ccccc2OC)C(=O)CSCC(=O)Nc2cccc(C)c2)c(=O)[nH]c1=O	none (no result: Arbovirus anti, Pf gamet viab)
O=C(Cc1ccc(Cl)cc1)NC1CC1	none
CCOC(=O)CNC(=O)c1cc2c(=O)[nH]c3ccc(C)cc3c2s1	none (no result: Arbovirus anti, Pf gamet viab)
CC(C)[C@H](NC(=O)Nc1ccc(Oc2ccccc2)cc1)C(=O)O	none (no result: Pf gamet viab)
O=C(CNCc1cccs1)NC12CC3CC(CC(C3)C1)C2	none (no result: Pf gamet viab)
CCN1CCN(c2ccc(S(=O)(=O)N3CCCCC3)cc2NC(=O)/C=C/c2cc(OC)ccc2OC)CC1	MEKK2wt PB1 HTS 174, MEKK2mut PB1 HTS 25 (no result: Arbovirus anti, Pf gamet viab) | MEKK2wt confirm inactive | MEKK2mut confirm inactive | MEKK3-MEK5 inh inactive
Cc1ccc(CC(=O)O/N=C(\N)Cc2ccc([N+](=O)[O-])cc2)cc1	none
O=C(CCSCc1ccc(Cl)cc1)NC1CCCC1	MEKK3 PB1 HTS 151 | MEKK2wt confirm inactive | MEKK2mut confirm inactive | MEKK3-MEK5 inh inactive
CN(C)S(=O)(=O)c1cccc(NC(=O)COC(=O)/C=C/c2ccco2)c1	none (no result: Pf gamet viab)
CC(C)c1ccc(NC(=O)C2=NNC(=O)CC2)cc1	none (no result: Arbovirus anti)
CC1C=CCC2C(=O)N(c3cccc(C(=O)Nc4ccc(F)cc4)c3)C(=O)C12 (centres undefined)	none (no result: Arbovirus anti, Pf gamet viab)
COc1ccc([N+](=O)[O-])cc1/C=N/NC(=O)CNC(=O)c1cccc(F)c1	none
Nc1ccc(N)c(C(=O)O)c1	MEKK2wt PB1 HTS 25[inhibitor], MEKK3 PB1 HTS 47[inhibitor] (no result: Arbovirus anti, Pf gamet viab) | MEKK2wt confirm inactive | MEKK2mut confirm inactive | MEKK3-MEK5 inh 57
Cn1c(N/N=C\c2cccc(O)c2)cc(=O)n(C)c1=O	MEKK3 PB1 HTS 146 | MEKK2wt confirm inactive | MEKK2mut confirm inactive | MEKK3-MEK5 inh inactive
CCn1cc(C(=O)O)c(=O)c2cc(F)c(N3CCN(C(=S)NC(=O)c4ccc(Br)cc4)CC3)cc21	MEKK3 PB1 HTS 59[inhibitor], MEKK2mut PB1 HTS 54 | MEKK2wt confirm -1.0[inhibitor] | MEKK2mut confirm inactive | MEKK3-MEK5 inh inactive
Cn1cnnc1-c1cccc(NC(=O)c2cc(F)c(F)cc2Cl)c1	MEKK3 PB1 HTS 135 | MEKK2wt confirm inactive | MEKK2mut confirm inactive | MEKK3-MEK5 inh inactive
Clc1cccc(-c2sc(Nc3ccccc3)n[n+]2-c2ccccc2)c1Cl	MEKK2wt PB1 HTS 135 (no result: Arbovirus anti, Pf gamet viab) | MEKK2wt confirm inactive | MEKK2mut confirm inactive | MEKK3-MEK5 inh inactive
COc1ccc(/C=C/c2nc3ccccc3n2Cc2ccccc2OC)cc1	MEKK3 PB1 HTS 151 | MEKK2wt confirm inactive | MEKK2mut confirm inactive | MEKK3-MEK5 inh inactive
CCOc1ccc(CCN2C(=O)C(=O)N([C@H](CCCN(C)Cc3ccccc3)CNCc3ccccc3)C[C@@H]2C(C)C)cc1	none (no result: Arbovirus anti, Pf gamet viab)
